Assay results: PubChem BioAssay AID1626 (SRMLSC, 2009)
Values joined by “and” are separate entries in the source; they are usually repeats but may differ in a detail not shown here. Equal values may be shown once. Among all 220,000 compounds or so, about 2,000 (0.91%) were called active. Another 2% or so got no clear call; they are omitted. The list is a sample of the results. Entries with a potency or affinity are not part of this list. Values without a mark were called inactive. Rule as the data show it: inconclusive = inhibition above about 80% without an active follow-up result; inactive = below that; test concentration not stated here.

experiment: M. tuberculosis H37Rv growth inhibitors, H37Rv strain (AID 1626); settings: active compounds read high, concentration not given here;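 also: bacteria incubated seven days before Alamar blue readout; 0% = bacteria only wells and 100% = bacteria with antibiotic wells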

| SMILES | inhibition |
| --- | --- |
| CCOC(=O)c1ccc(NC(=O)CSc2nnc(COc3ccccc3OC)n2CC)cc1 | 6.35% |
| CCc1cccc(CC)c1NC(=O)c1ccccc1CCc1ccccc1 | 2.03% |
| COC(c1ccccc1)c1nnc(CCC(=O)N(C)CCc2ccccc2)o1 (stereo not drawn) | -1.5% |
| O=C(CCn1cnc2ccccc2c1=O)Nc1nc(-c2ccc(Br)cc2)cs1 | -1.09% |
| COc1ccc(/C=C2/N=C(SCC(=O)Nc3cc(C)on3)N(c3ccccc3)C2=O)cc1 | 2.4% |
| C=CCn1c(CNC(=O)c2ccccc2C)nnc1SCC(=O)NC1CCCC1 | -7.41% |
| CN1CCN(C2=Cc3ccccc3Sc3cc(F)ccc32)CC1 | 2.61% |
| CN1CCN(C2=Cc3ccccc3Sc3cc(F)c(F)cc32)CC1 | 11.1% |
| CN1CCN(CCCN2c3ccccc3Sc3ccc(Cl)cc32)CC1 | -5.97% and 68.2% and 79.9% |
| CN1CCN(c2ccc(F)cc2N)CC1 | 0.4% |
| CCc1ccc(CCC(=O)Nc2nnc(CC)s2)o1 | 7.07% |
| COc1ccc(CNc2nc3nc(C)c(Cl)c(C)n3n2)cc1 | -2.45% |
| O=S(=O)(c1ccc2c(c1)OCCCO2)N1CCNCC1 | -0.23% |
| O=C(c1ccc2c(c1)OCCO2)N1CCCC(CNS(=O)(=O)c2cccs2)C1 (stereo not drawn) | 4.35% |
| Cc1[nH]c2ccccc2c1SCCNC(=O)c1ccc(Br)o1 | -0.07% |
| CCC(=O)Nc1cccc(NC(=O)c2ccc(C)c([N+](=O)[O-])c2)c1 | 15.4% |
| CC(=O)OCCNC(=O)c1cc2ccccc2oc1=O | -6.56% |
| CN(C)CCNC(=O)c1cc2ccccc2oc1=O | 2.99% |
| CCC1(CC)C(=O)N(C)C(=O)NC1=Nc1ccc(OC)cc1 | -7.12% |
| NS(=O)(=O)c1ccc(N=C2C(=O)Nc3ccccc32)cc1 | -2.66% |
| O=S(=O)(Nc1nccs1)c1ccc(F)cc1 | -3.51% |
| O=[N+]([O-])c1ccccc1S(=O)(=O)NCc1ccco1 | 9.2% |
| Cc1ccc2cc(CN(CC3CCCO3)C(=S)NCc3ccco3)c(=O)[nH]c2c1 (stereo not drawn) | 1.74% |
| CC1=CC(=O)N(c2cccc(C(F)(F)F)c2)C1c1ccc(Cl)cc1 (stereo not drawn) | 5.08% |
| Cc1nc([N+](=O)[O-])c(Br)n1Cc1ccccc1 | 28.8% |

| SMILES | inhibition |
| --- | --- |
| Cc1nc([N+](=O)[O-])c(Br)n1CC(=O)c1ccc(F)cc1 | 52.5% |
| Cc1nc([N+](=O)[O-])c(Br)n1CC(=O)c1ccccc1 | 37% |
| Cc1nc([N+](=O)[O-])c(Br)n1CC(=O)c1ccc(Br)cc1 | 18.9% |
| CCN(c1ccccc1)S(=O)(=O)c1ccc(Cl)c(NC(=O)CSc2nncs2)c1 | 6.07% |
| CCCCCCCCc1nc(SCC(C)=O)n[nH]1 | 8.52% |
| O=C(CS(=O)(=O)c1cccc(Cl)c1)Nc1ccccc1Cl | -9.41% |
| CC(C)(C)c1cnnn1-c1ccc(/C=N/Nc2ccc([N+](=O)[O-])cc2)cc1 | -0.06% |
| O=C(NCCN1CCN(c2ccccc2)CC1)c1cccn2c(=O)c3cc(Cl)ccc3nc12 | 8.3% |
| O=[N+]([O-])c1ccc(O)c(N=Cc2sc3ccccc3c2O)c1 | 5.55% |
| Cc1ccc(O)c(N=Cc2sc3ccccc3c2Cl)c1 | 11.1% |
| CCCc1ccc(NS(=O)(=O)c2c(C)oc(C)c2C(=O)OC)cc1 | 3.72% |
| CN1CCN(C(=S)c2cn(Cc3cccc(F)c3)c3ccccc23)CC1 | 2.92% |
| COc1ccc(C)cc1S(=O)(=O)N1CCN(c2cccc(C(F)(F)F)c2)CC1 | -1.59% |
| CC1/C(=N/O)CC(c2ccccc2)N(C)C1c1ccccc1 (stereo not drawn) | -3.61% |
| CCC1C(c2ccccc2)N(C)C(c2ccccc2)CC1(O)c1ccccc1 (stereo not drawn) | 51.8% |
| O=C(Nc1ccc(O)cc1C(=O)O)c1cccc(Br)c1 | 0.45% |
| Fc1ccc(Oc2ncccn2)c(F)c1 | 0.19% |
| Nc1cccnc1Oc1ccc(F)cc1F | -4.1% |
| COc1cnc(-c2ccccn2)nc1Oc1ccccc1Cl | -2.44% |
| COc1cnc(-c2ccccn2)nc1Oc1ccc(Cl)cc1 | 71.9% |
| C#CCOCCOCCOCCNc1nc(N2CCN(C(=O)[C@H](CCC(=O)O)n3cc(C(N)[C@H](C)CC)nn3)CC2)nc(N2CCN(C(=O)[C@H](Cc3ccc(O)cc3)n3cc(C(N)[C@H](C)CC)nn3)CC2)n1 (stereo partly drawn) | 0.56% |
| Cc1ccccc1NC1=C/C(=N\S(=O)(=O)c2cccs2)c2ccccc2C1=O | 61.1% |
| Cc1cccc(NC2=C/C(=N/S(=O)(=O)c3cccs3)c3ccccc3C2=O)c1 | 1.87% |
| Cc1ccc(NC2=C/C(=N/S(=O)(=O)c3cccs3)c3ccccc3C2=O)cc1C | 0.28% |
| O=C1C(Nc2ccccc2)=C/C(=N/S(=O)(=O)c2cccs2)c2ccccc21 | 76.6% |

| SMILES | inhibition |
| --- | --- |
| CC(=O)Nc1ccc(S(=O)(=O)NC(C)C(=O)NCCc2ccc(F)cc2)cc1 (stereo not drawn) | 1.81% |
| O=C(COCC(=O)NCc1ccccc1)NCc1ccccc1 | -4.59% |
| CCN(CC)S(=O)(=O)c1cc(F)ccc1OC | -2.44% |
| CC(C)n1nnc2c(=O)oc3ccccc3c21 | 11.1% |
| CCn1nnc2c(=O)oc3ccccc3c21 | 13.4% |
| COc1cc2c(cc1OC)C(c1cc([N+](=O)[O-])ccc1O)NCC2 (stereo not drawn) | -9.49% |
| CC(=O)c1cccc(NC(=O)N2CCc3ccccc3C2)c1 | -10.8% |
| COCCOC(=O)C1=C(N)OC2=C(C(=O)CC(C)(C)C2)C1c1ccncc1 (stereo not drawn) | -0.69% |
| O=C1NN(c2ccc(Cl)c(Cl)c2)C(=O)/C1=C/c1cccc(OC(=O)c2cccs2)c1 | 34.2% |
| Cc1ccc(N2C(=O)NC(=O)/C(=C/c3ccc(OC(=O)c4cccs4)cc3)C2=O)cc1 | 4.29% |
| COc1c(Cl)cc(Cl)cc1C(=O)Nc1ccccc1N1CCN(C(C)=O)CC1 | 1.59% |
| CCOC(=O)c1[nH]cnc1C(=O)Nc1ccccc1OC | -3.28% |
| O=C(Cn1nnc(-c2ccc(Cl)cc2)n1)NCC1CCCCC1 | 3.64% |
| CCC1CCCCN1CC(=O)Nc1cc(OC)c(OC)cc1C#N (stereo not drawn) | -5.44% |
| O=C(CC1SCCNC1=O)Nc1cccc([N+](=O)[O-])c1 (stereo not drawn) | -1.32% |
| Oc1ccc(Br)cc1C=Nc1ccc(Cl)cc1 | 3.2% |
| Oc1ccc(Cl)cc1C=Nc1ccc(Br)cc1 | -2.18% |
| COCC(C)NC(=O)c1oc2c(c1C)C1(CCC2)SCCS1 (stereo not drawn) | 5.96% |
| Cc1cc(N2CCN(c3ccc(F)cc3)CC2)nc(-c2ccccc2)n1 | 4.82% |
| Cc1cc(N2CCCC2)nc(N2C3CCC2CC(O)(c2ccc(F)cc2)C3)n1 (stereo not drawn) | 0.78% |
| COc1ccc(C2(O)CC3CCC(C2)N3c2nc(C)cc(C)c2C#N)cc1 (stereo not drawn) | -5.82% |
| COc1ccc(NC(=O)C2CCN(c3cc(C)nc(-c4ccccc4)n3)CC2)cc1 | 11.4% |
| O=C(Cc1c(O)c2ccccc2[nH]c1=O)NCc1ccc(F)cc1 | -5.49% |
| CCn1ccnc1CNC(=O)CC1C(=O)NCCN1CC(c1ccccc1)c1ccccc1 (stereo not drawn) | 4.83% |
| CCN(Cc1ccccc1)C(=O)COC(=O)Cn1cnc2ccccc21 | 3.35% |

| SMILES | inhibition |
| --- | --- |
| OC(Cn1ccnc1)c1ccc(Cl)cc1Cl (stereo not drawn) | -10.3% |
| S=C(NCCCn1ccnc1)Nc1ccc(Cl)cc1Cl | 5.11% |
| Clc1ccc(OCCn2ccnc2)c(Br)c1 | 1.12% |
| Clc1ccc(OCCn2ccnc2)c(Cl)c1 | -5.05% |
| OCC[C@H]1C[C@H](O)[C@@H](O)[C@@]2(CCCCO2)O1 | -8.14% |
| S=C(NCc1ccccc1Cl)Nc1ccccc1Cl | 9.29% |
| COc1ccccc1-n1cc(C(=O)c2cc(Cl)ccc2O)cc(C#N)c1=O | 7.62% |
| CC(=O)OC(C(=O)NC1CCCCC1)c1ccc(C)cc1 (stereo not drawn) | -5.04% |
| CCCC(C)C(=O)OCC(=O)Nc1ccc(Br)cc1 (stereo not drawn) | 10.2% |
| Cc1ccc(NC(=O)CSCc2ccc(F)cc2)cc1 | 76.7% |
| COC(=O)c1ccc(NC(=O)CSCc2ccc(C)cc2)cc1 | 70.8% |
| COc1ccc(-n2c(-c3ccc(Cl)cc3)c[n+]3c2CCCCC3)cc1 | -11.5% |
| O=C(C1CCC(CNc2c(N3CCOCC3)c(=O)c2=O)CC1)N1CCN(c2ccccc2)CC1 (stereo not drawn) | -8.11% |
| COc1ccc(CN2CCc3ccccc3C2)c(OC)c1 | -5.76% |
| Cc1ccc(S(=O)(=O)N2CCN=C2c2ccccc2)cc1C | 0.57% |
| O=c1c([N+](=O)[O-])cccn1Cc1cccc(Cl)c1 | -8.12% |
| NC(=O)c1ccc(C(F)(F)F)n(Cc2cccc(Cl)c2)c1=O | 17.3% |
| COC(=O)c1cc(Br)c(=O)n(Cc2ccc(C(=O)O)cc2)c1 | -9.26% |
| COC(=O)c1ccc(Cn2cc(C(F)(F)F)ccc2=O)cc1 | 2.66% |
| CC(C)NC(=O)COC(=O)c1ccc(Oc2ccccc2)cc1 | -7% |
| c1ccc(-c2ccc(OCCCNC3CCCC3)cc2)cc1 | 11.4% |
| O=C1c2oc3ccccc3c(=O)c2C(c2cccc(Br)c2)N1Cc1ccco1 (stereo not drawn) | 1.43% |
| Cc1ccc2oc3c(c(=O)c2c1)C(c1cccc(Br)c1)N(Cc1ccco1)C3=O (stereo not drawn) | 1.98% |
